Paper PMC10812921, “Transcriptional Coactivator BOB1 (OBF1, OCA-B) Modulates the Specificity of DNA Recognition by the POU-Domain Factors OCT1 and OCT2 in a Monomeric Configuration”

Key:
POU1 (OCT1 POU domain) = POU1 (OCT1 POU domain) (human, UniProt P14859 260-458); test: EMSA-SELEX-seq; no BOB1; 20 mM Tris-HCl pH 7.6, 140 mM NaCl, 10% glycerol, 0.5 mM EDTA, 0.05% Triton X-100, 0.1 mg/mL BSA, 0.1 mg/mL poly(dI-dC), 5 mM DTT, room temperature, 20 min; high values mean tight binding; conditions: protein: recombinant; dsDNA, one strand shown
Summary of the method: (§1)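 Binding preference is reported as the percentage of sequenced 8-mers that match a motif pattern. Tagged POU-domain proteins were made in E. coli BL21, purified under denaturing conditions and renatured. A 30 ng portion was combined with 300 ng of a PCR-amplified double-stranded random 35-nt library, with or without 28 ng coactivator protein, in 20 μL Tris–HCl pH 7.6 binding buffer for 20 min at RT. Complex bands were excised from native 6% PAGE, eluted and PCR-amplified over four rounds before Illumina sequencing.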

POU2 (OCT2 POU domain) = molecular target: T1, POU2 (OCT2 POU domain) (human, UniProt P09086 175-386); test: as above; conditions: protein: recombinant; dsDNA, one strand shown
T1 sequence: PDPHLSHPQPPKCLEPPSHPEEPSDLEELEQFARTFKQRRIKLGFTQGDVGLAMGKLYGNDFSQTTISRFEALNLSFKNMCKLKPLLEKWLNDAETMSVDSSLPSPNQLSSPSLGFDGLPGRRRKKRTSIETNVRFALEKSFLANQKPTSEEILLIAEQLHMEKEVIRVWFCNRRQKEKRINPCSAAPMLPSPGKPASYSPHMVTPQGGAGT
Summary of the method: as §1

[1] = molecular target: POU1 (OCT1 POU domain);BOB1 (OBF1, OCA-B) (human;human, UniProt P14859;Q16633 260-458;1-256, |); test: EMSA-SELEX-seq; with BOB1 (ternary complex band); 20 mM Tris-HCl pH 7.6, 140 mM NaCl, 10% glycerol, 0.5 mM EDTA, 0.05% Triton X-100, 0.1 mg/mL BSA, 0.1 mg/mL poly(dI-dC), 5 mM DTT, room temperature, 20 min; high values mean tight binding; conditions: protein: recombinant;recombinant; copies: 1;1; dsDNA, one strand shown
Summary of the method: as §1

[2] = molecular target: T2, POU2 (OCT2 POU domain);BOB1 (OBF1, OCA-B) (human;human, UniProt P09086;Q16633 175-386;1-256, |); test: as above; conditions: protein: recombinant;recombinant; copies: 1;1; dsDNA, one strand shown
T2 sequence 1: T1 sequence
T2 sequence 2: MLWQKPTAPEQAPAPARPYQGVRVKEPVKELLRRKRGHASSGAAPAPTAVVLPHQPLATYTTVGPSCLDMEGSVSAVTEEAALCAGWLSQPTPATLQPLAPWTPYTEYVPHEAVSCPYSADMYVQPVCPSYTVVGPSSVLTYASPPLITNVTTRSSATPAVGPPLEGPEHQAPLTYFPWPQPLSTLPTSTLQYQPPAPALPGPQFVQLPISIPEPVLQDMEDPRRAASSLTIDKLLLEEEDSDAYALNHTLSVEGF
Summary of the method: as §1

Chain of POU1 (OCT1 POU domain) (P14859 260-458): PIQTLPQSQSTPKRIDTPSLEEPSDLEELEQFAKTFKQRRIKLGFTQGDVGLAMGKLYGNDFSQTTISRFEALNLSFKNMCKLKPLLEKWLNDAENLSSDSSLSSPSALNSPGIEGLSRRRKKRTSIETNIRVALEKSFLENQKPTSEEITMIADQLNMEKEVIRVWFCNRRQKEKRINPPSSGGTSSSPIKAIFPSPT

ACGCCAAA
binding signal (POU1 (OCT1 POU domain)): 0.0133 % of ANNNNAAN 8-mers
binding signal (POU2 (OCT2 POU domain)): 0.0219 % of ANNNNAAN 8-mers
binding signal [1]: 0.016 % of ANNNNAAN 8-mers
binding signal [2]: 0.0223 % of ANNNNAAN 8-mers

AGCGGAAA
binding signal (POU1 (OCT1 POU domain)): 0.0378 % of ANNNNAAN 8-mers
binding signal (POU2 (OCT2 POU domain)): 0.0472 % of ANNNNAAN 8-mers
binding signal [1]: 0.0324 % of ANNNNAAN 8-mers
binding signal [2]: 0.033 % of ANNNNAAN 8-mers

ACTAGAAG
binding signal (POU1 (OCT1 POU domain)): 0.0229 % of ANNNNAAN 8-mers
binding signal (POU2 (OCT2 POU domain)): 0.0316 % of ANNNNAAN 8-mers
binding signal [1]: 0.03 % of ANNNNAAN 8-mers
binding signal [2]: 0.0231 % of ANNNNAAN 8-mers

ACTTCAAC
binding signal (POU1 (OCT1 POU domain)): 0.0145 % of ANNNNAAN 8-mers
binding signal (POU2 (OCT2 POU domain)): 0.015 % of ANNNNAAN 8-mers
binding signal [1]: 0.0121 % of ANNNNAAN 8-mers
binding signal [2]: 0.0231 % of ANNNNAAN 8-mers

ACCAGAAC
binding signal (POU1 (OCT1 POU domain)): 0.013 % of ANNNNAAN 8-mers
binding signal (POU2 (OCT2 POU domain)): 0.0127 % of ANNNNAAN 8-mers
binding signal [1]: 0.0129 % of ANNNNAAN 8-mers
binding signal [2]: 0.0223 % of ANNNNAAN 8-mers

ATGATAAC
binding signal (POU1 (OCT1 POU domain)): 0.0339 % of ANNNNAAN 8-mers
binding signal (POU2 (OCT2 POU domain)): 0.0489 % of ANNNNAAN 8-mers
binding signal [1]: 0.0332 % of ANNNNAAN 8-mers
binding signal [2]: 0.0479 % of ANNNNAAN 8-mers

ACGGCAAT
binding signal (POU1 (OCT1 POU domain)): 0.0332 % of ANNNNAAN 8-mers
binding signal (POU2 (OCT2 POU domain)): 0.0368 % of ANNNNAAN 8-mers
binding signal [1]: 0.0336 % of ANNNNAAN 8-mers
binding signal [2]: 0.0289 % of ANNNNAAN 8-mers

AGGCCAAC
binding signal (POU1 (OCT1 POU domain)): 0.0107 % of ANNNNAAN 8-mers
binding signal (POU2 (OCT2 POU domain)): 0.0115 % of ANNNNAAN 8-mers
binding signal [1]: 0.0113 % of ANNNNAAN 8-mers
binding signal [2]: 0.0157 % of ANNNNAAN 8-mers

AAATAAAA
binding signal (POU1 (OCT1 POU domain)): 0.177 % of ANNNNAAN 8-mers
binding signal (POU2 (OCT2 POU domain)): 0.177 % of ANNNNAAN 8-mers
binding signal [1]: 0.199 % of ANNNNAAN 8-mers
binding signal [2]: 0.171 % of ANNNNAAN 8-mers

AAGCTAAC
binding signal (POU1 (OCT1 POU domain)): 0.0137 % of ANNNNAAN 8-mers
binding signal (POU2 (OCT2 POU domain)): 0.0178 % of ANNNNAAN 8-mers
binding signal [1]: 0.0191 % of ANNNNAAN 8-mers
binding signal [2]: 0.0215 % of ANNNNAAN 8-mers

AATTCAAC
binding signal (POU1 (OCT1 POU domain)): 0.069 % of ANNNNAAN 8-mers
binding signal (POU2 (OCT2 POU domain)): 0.0708 % of ANNNNAAN 8-mers
binding signal [1]: 0.0589 % of ANNNNAAN 8-mers
binding signal [2]: 0.0512 % of ANNNNAAN 8-mers

ACTCCAAT
binding signal (POU1 (OCT1 POU domain)): 0.0294 % of ANNNNAAN 8-mers
binding signal (POU2 (OCT2 POU domain)): 0.0219 % of ANNNNAAN 8-mers
binding signal [1]: 0.0242 % of ANNNNAAN 8-mers
binding signal [2]: 0.0231 % of ANNNNAAN 8-mers

ATGTAAAT
binding signal (POU1 (OCT1 POU domain)): 3.45 % of ANNNNAAN 8-mers
binding signal (POU2 (OCT2 POU domain)): 2.89 % of ANNNNAAN 8-mers
binding signal [1]: 2.3 % of ANNNNAAN 8-mers
binding signal [2]: 3.57 % of ANNNNAAN 8-mers

AATTCAAT
binding signal (POU1 (OCT1 POU domain)): 0.121 % of ANNNNAAN 8-mers
binding signal (POU2 (OCT2 POU domain)): 0.125 % of ANNNNAAN 8-mers
binding signal [1]: 0.0948 % of ANNNNAAN 8-mers
binding signal [2]: 0.125 % of ANNNNAAN 8-mers

ACTTCAAA
binding signal (POU1 (OCT1 POU domain)): 0.0256 % of ANNNNAAN 8-mers
binding signal (POU2 (OCT2 POU domain)): 0.0322 % of ANNNNAAN 8-mers
binding signal [1]: 0.0336 % of ANNNNAAN 8-mers
binding signal [2]: 0.0256 % of ANNNNAAN 8-mers

ATGCAAAC
binding signal (POU1 (OCT1 POU domain)): 0.543 % of ANNNNAAN 8-mers
binding signal (POU2 (OCT2 POU domain)): 0.445 % of ANNNNAAN 8-mers
binding signal [1]: 1.35 % of ANNNNAAN 8-mers
binding signal [2]: 1.27 % of ANNNNAAN 8-mers
